# Test results from PubChem BioAssay (Tox21).
# “And” between values parts separate entries of the source, which are not always exact repeats. Equal values may be shown once. Results filed as inconclusive are left out. Where a call stands in place of a potency, no number is given. The source made the active and inactive calls. Calls come from the whole dose curve; as a rule, active = well fitted cell-killing curve with a large enough effect in the repeat runs; inconclusive = weak or mixed curves; inactive = no such curve, though single readings can be large or run the other way.
# Assay: qHTS assay to identify small molecule antagonists of the peroxisome proliferator-activated receptor delta (PPARd) signaling pathway - cell viability counter screen (AID 743213); note: nearly all actives have a fitted effect of over 50% in size
# Conditions: PPARd-bla HEK293H viability, CellTiter-Glo luminescence, 17 h; series mostly up to 62 µM; viability change, negative = cytotoxic: at the top concentration
# Description: U.S. Tox21 Program National Center for Advancing Translational Sciences [NCATS] NIH Chemical Genomics Center [NCGC] U.S. Environmental Protection Agency [EPA] National Institutes of Environmental Health Sciences [NIEHS] National Toxicology Program [NTP] U.S. Food and Drug Administration [FDA] Tox21 Assay Overview: The peroxisome proliferator-activated receptors (PPARs) are lipid-activated transcription factors of the nuclear receptor superfamily with three distinct subtypes namely PPAR alpha, PPAR delta (PPARd) and PPAR gamma. All these subtypes heterodimerizes with Retinoid X receptor (RXR) and have different physiological functions. […] To identify the compounds that inhibit PPAR-delta signaling, GeneBLAzer PPAR delta UAS-bla HEK293H cell line (Invitrogen, Carlsbad, CA, USA) containing a beta-lactamase reporter gene under the control of an Upstream Activator Sequence (UAS) was used to screen the Tox21 compound library. The cytotoxicity of the Tox21 compound library against the PPARd-bla cell line was tested in parallel by measuring the cell viability using CellTiter-Glo assay (Promega, Madison, WI) in the same wells.
# Tox21 Assay Protocol Summary: PPARd-bla cells were dispensed at 3000 cells/5uL/well in 1536-well black wall/clear bottom plates using a Multidrop Combi (Thermo Fisher Scientific, Waltham, MA) dispenser. After the assay plates were incubated at 37 C and 5% CO2 for 5 h, 23 nL of compounds dissolved in DMSO, positive controls or DMSO only was transferred to the assay plate by a Pintool station (Kalypsys, San Diego, CA), followed by addition of 1ul L165041 (300 nM, final concentration in the wells). The assay plates were incubated at 37 C for 17 h, and then 1 uL of LiveBLAzerTM B/G FRET substrate was added using a Bioraptr Flying Reagent Dispenser (FRD) workstation (Beckman Coulter, Indianapolis, IN, USA). The assay plates were incubated at room temperature for 2 h and fluorescence intensity was measured by an Envision plate reader (PerkinElmer, Shelton, CT). For cell viability readout that measures cytotoxicity, 3 ul/well of CellTiter-Glo reagent was added into the assay plates using a Bioraptr FRD. After 30 min incubation at room temperature, the luminescence intensity in the plates was measured using a ViewLux plate reader (PerkinElmer).
# Potency is the fitted concentration of half-maximal effect.
Compound,Potency,"viability change, negative = cytotoxic"
Cc1ccc(N=CN(C)C=Nc2ccc(C)cc2C)c(C)c1,24.5 µM (active),–
CCN(CC)C(=O)C(C)Oc1cccc2ccccc12 (stereo not given),inactive,–
COc1ccc(CO)cc1,inactive,–
CC(C)(O)C#N,inactive,–
Cc1ccc([N+](=O)[O-])cc1,inactive,–
CCOC(=O)c1ccccc1N,–,-1.03% (inactive)
Cn1c(-c2ccccc2)cc(-c2ccccc2)[n+]1C,inactive,–
CC[n+]1c(-c2ccccc2)c2cc(N)ccc2c2ccc(N)cc21,inactive,–
O=C1Nc2ccc(Cl)cc2C(c2ccccc2)=NC1O (stereo not given),inactive,–
N#CC(c1ccccc1)c1ccccc1,inactive,–
CCCCC(C#N)(Cn1cncn1)c1ccc(Cl)cc1 (stereo not given),–,-19.4% (inactive)
CC1=C(C(=O)Nc2ccccc2)SCCO1,inactive,–
CCC[CH2][Sn]([Cl])([CH2]CCC)[CH2]CCC,778 nM (active) and 1.95 µM (active),–
CCOS(=O)(=O)OCC,inactive,–
CNC(=S)S,inactive,–
N#Cc1cccnc1,inactive,–
COP(=S)(OC)Oc1ccc(Sc2ccc(OP(=S)(OC)OC)cc2)cc1,inactive,–
NC(=O)CN1CCCC1=O,inactive,–
Nc1ncn[nH]1,inactive,–
O=C(O)c1nn(Cc2ccc(Cl)cc2Cl)c2ccccc12,–,1.26% (inactive)

Compound,Potency,"viability change, negative = cytotoxic"
COP(=O)(NC(C)=O)SC (stereo not given),inactive,–
CC(C)(c1ccc(OCC2CO2)cc1)c1ccc(OCC2CO2)cc1 (stereo not given),–,7.4% (inactive)
CCC[CH2][Sn]([Cl])([Cl])[CH2]CCC,556 nM (active) and 155 nM (active),–
CC(C)Nc1nc(Cl)nc(NC(C)C)n1,inactive,–
C[N+](C)(C)CC(=O)O,inactive,–
C[N+](C)(C)C,inactive,–
C=CC(Cl)CCl (stereo not given),inactive,–
COc1ccc(O)c(C(C)(C)C)c1,–,4.29% (inactive)
CCCCCCCC[N+](C)(CCCCCCCC)CCCCCCCC,3.88 µM (active) and 2.46 µM (active) and 5.49 µM (active),–
CCCCCCCCCCCCCl,inactive,–
Clc1ccccc1-c1nnc(-c2ccccc2Cl)nn1,–,-12.8% (inactive)
O=[N+]([O-])/N=C1\NCCN1Cc1ccc(Cl)nc1,inactive,–
CC(C)(c1ccccc1)c1ccc(O)c(C(C)(C)c2ccccc2)c1,34.3 µM (active) and 43.6 µM (active),–
CC(C)=CC1C(C(=O)OCc2cccc(Oc3ccccc3)c2)C1(C)C (stereo not given),inactive,–
c1ccc(C2CO2)cc1 (stereo not given),inactive,–
C=CC(=O)OCC(CC)(COC(=O)C=C)COC(=O)C=C,13.8 µM (active),–
Cl,inactive,–
[Cl-].[Cl-].[Cl-].[Fe+3],inactive,–
CCCCOCCOC(C)=O,inactive,–
CC(C)COC(=O)c1ccccc1C(=O)OCC(C)C,inactive,–
